A selection: hits, their analogues and other compounds. The true share with any hit is near 11%.
Sm TGR inh: S. mansoni TGR enzyme inhibition; Potency, µM (series often up to 114 µM), without a hit: at the top dose activity change, negative = inhibition, usual class: inhibitors; Q962Y6; purified TGR, DTNB reduction, TNB absorbance 405 nm; 360,000 compounds, 3% hits; AID 485364; note: % is set by controls: 0 for no effect and ±100 for the full control effect; nearly all actives have a fitted effect of over 60% in size
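First, TGR (20 nM dispensed) and NADPH were mixed with compound. Second, a 15 min room-temperature incubation followed. Third, further NADPH and then DTNB were added to start the reaction. Finally, TNB absorbance was monitored kinetically.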
AMA1-RON2 inh: disrupts binding of P. falciparum AMA1 to RON2; Potency, µM (series often up to 58.2 µM), for the others: at the highest dose activity change, negative = inhibition, hits mostly inhibitors; AID 720542; AlphaScreen AMA1-biotinylated RON2 peptide binding; 360,000 compounds, 0.2% hits;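 note: 0% = vehicle wells and -100% = peptide control; nearly all actives have a fitted effect of over 45% in size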
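AMA1 (3D7) with his tag at 25 nM final met compounds first, then biotinylated RON2 peptide at 25 nM; detection used donor plus acceptor beads, 10 µg/mL apiece, read by AlphaScreen after 30 min at room temperature.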
Pf growth 48h: P. falciparum growth inhibition at 48 hours (one generation); P. falciparum luciferase growth in erythrocytes, 48 h; Potency, µM (doses to about 28.7 µM), for inactives: at the highest dose activity change, negative = inhibition, hits mostly inhibitors; 310,000 compounds, 5.9% hits; note: % is set by controls: 0 for no effect and ±100 for the full control effect
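Compounds are pin-transferred into medium, infected erythrocytes (2% hematocrit, 0.1% parasitemia final) are added, and plates sit one parasite generation at 37 C in 5% CO2. Detection reagent is then added and luminescence measured.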
NS1 inh: influenza NS1 inhibition; 270,000 compounds, 0.4% hits; Potency, µM (doses to about 46.1 µM), for inactives: at the highest dose activity, positive = more growth; calls by dose curve; note: actives are rising curves; nearly all actives have a fitted effect of over 50% in size
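Read-out: OD600 growth recovery of NS1-expressing budding yeast. Cells grown overnight at 30C in -URA glucose medium, washed, resuspended and diluted 1:100 in 2% galactose assay medium, pH 6.0. Same strain lacking NS1 served as positive control.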
Pf growth 96h: inhibits malaria parasite growth, 96 h; 320,000 compounds, 6.9% hits; Potency, µM (doses to about 28.7 µM), for the others: at the top dose activity change, negative = inhibition, actives largely listed as inhibitors; AID 504834; P. falciparum luciferase reporter growth, 96 h; note: % is set by controls: 0 for no effect and ±100 for the full control effect
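Compounds incubated with erythrocytes infected by luciferase-expressing P. falciparum (2% hematocrit, 0.05% parasitemia final) for 96 hours, 37 C in 5% CO2. Growth inhibition scored as decreased luciferase luminescence.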
The depositor's hits bear a star; ? = inconclusive; · = no result shown; ! = not confirmed by another sample; [ ] = dose if it differs, or a comment. Unless noted, calls come from the whole dose curve; as a rule, active = well fitted curve in the direction sought with a large enough effect; inconclusive = small, poorly fitted or top-dose-only effect, or another doubt; inactive = no such curve, though single readings can be large; an effect the other way counts as inactive or inconclusive. Potency is the fitted concentration of half-maximal effect.

SMILES	Sm TGR inh	AMA1-RON2 inh	Pf growth 48h	NS1 inh	Pf growth 96h
CC1=C(C(=O)N2CCCCCC2)CC(CC(=O)NCCCN(C)C)C(=O)N1CCCN1CCCC1=O (centres undefined)	·	-1%	·	·	·
CN(C)[C@@H]1C(=O)C(C(N)=O)=C(O)[C@@]2(O)C(=O)C3=C(O)c4c(O)cccc4[C@@](C)(O)[C@H]3[C@H](O)[C@@H]12	8.9µM*	1µM*	13µM*!	10%	3.8µM*!
OCc1cnc(SCc2cccc(F)c2)n1Cc1ccc(F)cc1	21%	·	·	·	·
CCOC(=O)c1c(NC(=O)CCS(=O)(=O)c2ccccc2)sc2c1CC(C)(C)NC2(C)C	40µM*	1%	-20%	9%	?
COc1ccc(-n2ccc(=O)c(C(=O)O)n2)cc1	2%	-6%	-14%	5%	-4%
O=C(CCc1ccccc1)NC(NC(=S)Nc1ccc(Br)cc1)C(Cl)(Cl)Cl (centres undefined)	-14%	5%	?	4%	·
CCOc1cc2c(C#N)c(N3CCCC3)nc(N)c2c(N)n1	·	-3%	·	·	·
CCC(C)(CC(=O)O)CC(=O)Nc1cc(C(F)(F)F)cc(C(F)(F)F)c1 (centres undefined)	-3%	10%	13%	4%	-2%
O=C1C(C=NC2CC2)=C(O)c2ccccc21	-18%	-5%	·	-24%	13µM*
CN(C)S(=O)(=O)c1ccc(NC(=O)C2CC(=O)N(Cc3ccccc3Cl)C2)cc1 (centres undefined)	-1%	30%	?	·	?
COc1ccc(C2(CNC(=O)C(=O)Nc3ccc(F)cc3)CCCC2)cc1OC	-7%	·	·	·	·
COc1ccc(-c2csc(C(C)(O)c3ccc(F)c(F)c3)n2)cc1OC (centres undefined)	·	-1%	·	·	·
Cc1cccc(C(=O)N(Cc2ccccc2F)C2CCS(=O)(=O)C2)c1 (centres undefined)	-2%	·	·	·	·
CCN(CC)c1ccc(S(=O)(=O)N2CCOCC2)cc1NC(=O)Cn1nc(C)c([N+](=O)[O-])c1C	-20%	4%	?	·	12µM*
Cn1c(=O)c2c(nc(CN3CCN(C(=O)c4ccco4)CC3)n2CCc2ccccc2)n(C)c1=O	-14%	-30%	?	-6%	6%
CCOC(=O)c1cc(-c2csc(N/N=C/c3ccccc3Cl)n2)on1	2%	21%	?	0%	2.6µM*
CC(=O)C1=C(C)OC(N)=C(C#N)C1c1cc([N+](=O)[O-])ccc1Cl (centres undefined)	22µM*	-12%	-29%	5%	-3%
CC(=O)Nc1ccc(S(=O)(=O)NC(=O)C23CC4CC(CC(C4)C2)C3)cc1	-2%[11.4 µM]	16%	·	1%	0.93µM*
Cc1ccccc1OCCCSc1nc2ccccc2[nH]1	0%	14%	7%	-29%	10µM*
O=C([O-])c1ccc(-[n+]2c(-c3ccccc3)cc(-c3ccccc3)cc2-c2ccccc2)cc1	-5%	-6%	?	·	?
Cc1cc(NC2CCCCC2)nc(NCc2ccccc2)n1	-19%	-2%	1.9µM*	-40%	1.5µM*
Cc1ccc(C2=NN(C(=S)Nc3ccccc3)C(c3ccco3)C2)cc1 (centres undefined)	6%	24%	45%	?	9.3µM*
CCOc1ccc2[nH]c(=O)c(C(c3nnnn3Cc3ccco3)N3CCCC(C)C3)cc2c1 (centres undefined)	11µM*	-8%	?	-23%	23%
NNC(=S)Nc1ccc(C(F)(F)F)cc1Cl	-20%	85%	?	0%	?
COc1ccc(CNC(=O)CCCN2C(=O)NC3(CCCC3)C2=O)cc1	-13%	-4%	-12%	·	-1%
SMILES	Sm TGR inh	AMA1-RON2 inh	Pf growth 48h	NS1 inh	Pf growth 96h
O=C(CN(Cc1ccc2c(c1)OCO2)C(=O)CNS(=O)(=O)c1ccccc1)NCc1ccco1	-18%	1%	20%	-2%	2.3µM*
CN(C(=O)C1CCOC1)c1nnc(-c2ccncc2)s1 (centres undefined)	2%	19%	3%	-1%	?
Cn1cc(S(=O)(=O)N2CCCC2)cc1C(=O)O	·	-6%	·	·	·
Cn1cc(CN2CCCC(C(=O)c3ccc(-c4ccccc4)c(F)c3)C2)cn1 (centres undefined)	5%	-14%	?	1%	?
CCOc1ccc(-c2cc(C)[n+](CCc3ccc(OC)c(OC)c3)c(-c3ccc(OCC)cc3)c2)cc1	3%	-4%	?	-47%	?
O=c1oc2c(O)c(O)cc3c(=O)oc4c(O)c(O)cc1c4c23	-28%	0.79µM*	5.2µM*	-2%	3.7µM*
O=c1[nH]c(C2CCN(S(=O)(=O)c3ccc([N+](=O)[O-])cc3)CC2)nc2c1nnn2Cc1ccccc1	-7%	-6%	5.2µM*	3%	0.15µM*
CCOc1ccc(S(=O)(=O)NCCC(=O)N2CC=C(c3ccccc3)CC2)cc1	-1%	11%	9.3µM*	·	?
O=C(Nc1ccc(Cl)cc1C(=O)NCc1cccnc1)c1ccc(Cl)cc1Cl	-2%	13%	8.3µM*	-21%	3.3µM*
CCCCN(C)CC(O)Cn1cc(/C=C/C(=O)c2cccs2)c2ccccc21 (centres undefined)	0%	-12%	8.3µM*	-5%	4.1µM*
O=C(Nc1ccc(C(=O)O)cc1)Nc1ccc([N+](=O)[O-])cc1	5%	2%	-1%	1%	8%
Cc1cccc(N2CCN(C(=O)CS(=O)(=O)c3cccc4nsnc34)CC2C)c1 (centres undefined)	-10%	·	·	·	·
O=C1CSC(c2cn(-c3ccccc3)nc2-c2cccs2)N1CC1CCCO1 (centres undefined)	1%	-12%	12µM*	-33%	8.3µM*
C1CCC(C(CC2CCCCN2)C2CCCCC2)CC1 (centres undefined)	-2%	8%	3.7µM*	-16%	4.1µM*
CC1(Cc2ccccc2OC(F)(F)F)C(=O)Nc2c(Cl)ccc(Cl)c21 (centres undefined)	·	2%	·	·	·
CSc1ccccc1-c1n[nH]c(=S)o1	1%	37%	13µM*	·	38%
COc1cccc(CSc2nnnn2-c2ccc(O)cc2)c1	-11%	-9%	9.3µM*	·	?
O=[N+]([O-])c1cccc(S(=O)(=O)N2CCN(c3ccccn3)CC2)c1	28%	7%	19%	6%	10µM*
CC1CCN(C(=O)c2ccc(Br)c(S(=O)(=O)N3CCOCC3)c2)CC1	-3%	-19%	-9%	12%	8%
COc1ccc(/C=N/n2c(-c3n[nH]c4c3CCC4)n[nH]c2=S)cc1	1%	80%	2%	1%	?
NC(N)=Nc1nc(-c2ccccc2)c2ccccc2n1	3%	-1%	12µM*	-1%	-18%
Cc1cc(NC(=O)CSc2ccc3nnc(-c4ccccn4)n3n2)no1	-1%	-28%	?	-5%	12µM*
Cc1cc(C)cc(NC(=O)CN2C(=O)CSc3ccc(S(=O)(=O)N(C)C)cc32)c1	13%	·	·	·	·
COC(=O)C1=C(C)N(c2ccccc2)/C(=C/c2ccco2)C1=O	-24%	-15%	-13%	2%	?
CCCN(CCC)CCCNC(=O)c1cc2c(=O)n(C)c3ccccc3c2s1	10µM*	·	·	·	·
CCOC(=O)c1ccc(N2C(=O)CC(N3CCC(C(N)=O)(N4CCCCC4)CC3)C2=O)cc1 (centres undefined)	28µM*	1%	-9%	-30%	?

High-throughput results as filed in PubChem.
